Assay results from PubChem BioAssay AID588493 (Sanford-Burnham Center for Chemical Genomics, 2011).
Where “and” joins values, the source holds several entries; their conditions need not be identical. Identical values can stand only once. Hit rate of the full screen: of about 360,000 compounds, about 2,100 (0.58%) were called active. Many of the other results were omitted from the sample, so actives are more common in it than they were. A number with no mark means an inactive call.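 The calls were made as follows: active = inhibition at 20 µM, scaled to each plate's controls, above about 33% (limit read from the data); inactive = the rest.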

Target: 26S proteasome non-ATPase regulatory subunit 14 (Homo sapiens) (UniProt O00487)
Sequence (O00487 whole entry, looked up): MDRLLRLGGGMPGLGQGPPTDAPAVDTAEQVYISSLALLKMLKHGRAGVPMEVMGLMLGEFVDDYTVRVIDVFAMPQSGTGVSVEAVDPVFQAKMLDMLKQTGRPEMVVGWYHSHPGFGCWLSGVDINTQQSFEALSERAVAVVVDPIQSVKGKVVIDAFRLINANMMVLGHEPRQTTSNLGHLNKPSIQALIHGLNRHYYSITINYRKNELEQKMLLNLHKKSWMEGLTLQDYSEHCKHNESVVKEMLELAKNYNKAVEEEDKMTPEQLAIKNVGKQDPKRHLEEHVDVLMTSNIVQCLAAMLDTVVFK
Assay: inhibition of 26S proteasome subunit Rpn11 – biochemical, fluorescence polarization, uHTS, primary screen (AID 588493)
Settings: human 26S proteasome, Ub4-pepOG fluorescence polarization; at 20 µM; stronger effect = higher value; 20S core pre-blocked with epoxomicin

Compound | inhibition
CCCCCOc1ccc(/C=C/C(=O)NCCc2nc3ccccc3[nH]2)cc1OC | -4.2%
Cc1ccc2c(c1)N(CC(=O)N1CCOCC1)C(=O)CO2 | -3.1%
COc1ccc(C2c3[nH]c4ccccc4c3C[C@H]3C(=O)N(CC(C)C)CC(=O)N23)c(OC)c1 (stereo partly specified) | -8.2%
O=C(NNC(=O)c1ccc(-c2ccccc2)cc1)Nc1ccccc1 | -0.3%
CCN(c1ccccc1)S(=O)(=O)c1cc2c(cc1C)n(C)c(=O)c(=O)n2C | -1.8%
Cc1ccc(C(=O)N2CCCC2)c(F)c1F | -4.7%
CC(C)Cn1c(=O)c2ccccc2n2c(CCC(=O)NCc3ccccn3)nnc12 | 4.1%
CC(C)=C(NC(=O)c1ccco1)C(=O)NCCc1nc2ccccc2[nH]1 | -7.6%
COc1ccc(CCNC2=C(Cl)C(=O)N(Cc3ccccc3)C2=O)cc1OC | -4.9%
COC(=O)c1ccc(OCC(=O)NC(C)(C)C)cc1 | 62.8% (active)
O=C(COC(=O)c1cc(=O)[nH]c2ccccc12)Nc1nc(-c2cccc(Br)c2)cs1 | 1.7%
Cc1c(N=Nc2ccc(N(C)C)cc2)c(=O)n(-c2ccccc2)n1C | 67.4% (active)
Cc1cccc(OCCCC(=O)Nc2ccc(S(=O)(=O)N3CCCC3)cc2)c1 | -2.1%
CCC(=O)Nc1ccc2nc(C)n(Cc3ccccc3Cl)c(=O)c2c1 | -7.7%
Cc1ccc(NC(=O)NNC(=O)c2sccc2-n2cccc2)cc1 | -1.9%
N#Cc1cccc(NC(=O)COC(=O)c2ccccc2C(=O)c2ccc(Cl)c([N+](=O)[O-])c2)c1 | -2.3%
O=C(Nc1cccc(C(=O)O)c1)/C(=C\c1ccccc1)NC(=O)c1ccc(Br)o1 | 1.3%
COc1ccc(CCNC(=O)CCNS(=O)(=O)c2cc(Br)cnc2N)cc1OC | 0.1%
CC(C)Cn1c(CCC(=O)O)ccc1-c1cccs1 | 39.7% (active)
CC(C)C1N=C2c3ccccc3N=C(SCC(=O)c3ccc(O)c(O)c3)N2C1=O (stereo unspecified) | -6.6%
O=C(NNc1c2ccccc2nc2ccccc12)c1cc2ccccc2cc1O | -5.5%
CCCc1cc(=O)[nH]c(SCC(=O)Nc2sc3c(c2C#N)CCCC3)n1 | 2%
C=CC[n+]1c(-c2ccc(C)cc2)csc1NNC(=O)Nc1ccccc1 | 42.6% (active)
Cc1cc(OCCOc2cccc3cccnc23)c(C)cc1Cl | -1.8%
COc1cc(CN(C)Cc2nc3cc(C(F)(F)F)ccc3c(=O)[nH]2)ccc1OC(F)F | 5%
CN(C)c1ccc(-n2cccc2/C=C2/SC(=Nc3ccc(F)cc3)NC2=O)cc1 | 44% (active)

Compound | inhibition
CC(=NCc1ccc2c(c1)OCO2)C1=C(O)c2ccccc2C1=O | -6.8%
NC(N)=N/N=C/c1ccc(OCc2ccc(Cl)cc2Cl)cc1 | 51.4% (active)
Cc1cc(OCC(=O)N(C)c2c(N)n(Cc3ccccc3)c(=O)[nH]c2=O)c(C(C)C)cc1Cl | -1.8%
CCOc1ccc(-c2nc(C)sc2CC(=O)O)cc1 | -1.6%
CC(Sc1nc2c([nH]c3ccccc32)c(=O)n1C)c1ccccc1 (stereo unspecified) | -0.4%
CCOc1ncccc1C(=O)OCC(=O)Nc1cccc(S(=O)(=O)N2CCCCCC2)c1 | 1.7%
O=C(NCc1ccccc1)[C@H]1C[C@@H]1[C@H](NP(=O)(c1ccccc1)c1ccccc1)c1ccccc1 | 9.5%
CC(C)C(NC(=O)c1cccc(S(=O)(=O)N2CCOCC2)c1)C(=O)NCCc1ccccn1 (stereo unspecified) | -2.1%
O=P(c1ccc2c(c1)OCCO2)(N1CCOCC1)N1CCOCC1 | 2.8%
CN(C)CCn1c2c(c(SCC(=O)Nc3ccccc3C(F)(F)F)nc1=O)CCCC2 | -0.6%
CS(=O)(=O)c1ccc2c(c1)SC1=NC(=O)/C(=C/c3ccco3)C(=N)N12 | 76.1% (active)
CC(=O)c1sc(N)nc1C | -7.7% and -13.1%
CC(C)Oc1ccc(/C=C(\NC(=O)/C=C/c2ccco2)C(=O)NCCc2nc3ccccc3[nH]2)cc1 | 53.9% (active)
Cc1nnc(N(Cc2ccco2)C(=O)c2ccno2)s1 | 15%
O=C(NCc1nnnn1-c1ccc(Cl)cc1)c1ccc([N+](=O)[O-])o1 | -0.3%
S=C(NCCCc1ccccc1)Nc1ccc(Br)cc1 | 1%
Cc1ccc(NC(=O)c2c(NC(=O)CCC(=O)O)sc3c2CCCCC3)cc1 | 40.1% (active)
O=C(COC(=O)c1n[nH]c2ccccc12)Nc1ccccc1Br | 0.1%
Cc1cc(/C=C2/SC(=O)N(CC(=O)N3CCCC3)C2=O)ccc1N1CCOCC1 | 59.6% (active)
Cc1ccc(Nc2nc(N)nc(CSc3nnc(C)s3)n2)cc1 | -0.4%
CC(O)c1nc2ccccc2n1Cc1ccc([N+](=O)[O-])cc1 (stereo unspecified) | 1.9%
N#CCC(=O)Nc1ccc(C(=O)OCC(=O)Nc2sc3c(c2C#N)CCCC3)cc1 | 39.6%
CCCCN(C(=O)C1CCC1)c1c(N)n(Cc2ccccc2)c(=O)[nH]c1=O | -10.9%
Cc1ccc(Nc2nc(Cl)c(C=O)s2)cc1 | 108% (active)
Cc1ccc(NC(=O)CN(C)Cc2ccc(F)cc2)c([N+](=O)[O-])c1 | -8.1%
CC(C)c1c(C(=O)N/N=C/c2ccccc2C(=O)O)nnn1-c1nonc1N | -1.4%

Compound | inhibition
Cc1cc2nc(-c3ccco3)c(Cc3cccc(F)c3)n2c(C)c1Br | 11.6%
CCc1ccc(NC(=O)CS(=O)CC(=O)NCCCc2ccccc2)cc1 (stereo unspecified) | 43.6% (active)
COc1ccc(NC(=S)N2CCC(NC(=O)c3cccc(F)c3)CC2)cc1 | 6.4%
CC(C)(C)NC(=O)CSc1nnc(NC(=O)CCc2ccccc2)s1 | 2.2%
COCCNC(=S)N/N=C/c1c(C)[nH]c2ccccc12 | 17%
C=CCn1c(SCC(=O)NCc2ccccc2)nnc1-c1cc(Br)ccc1O | 37.3% (active)
O=C(N1CCOCC1)N1CCOCC1 | -1.2%
CCN(CC)S(=O)(=O)c1ccc2nc(CSc3nnnn3-c3ccc(O)cc3)[nH]c2c1 | 0.9%
CCOC(=O)CN(C(=O)COc1nc(C)cc(C)c1C#N)c1ccc(Cl)cc1 | 1.3%
COc1ccc(C(=O)NCc2ccc(Cl)cc2)cc1S(=O)(=O)N1CCCC1 | -4.5%
COc1ccc(Cn2c(O)c(/C=C3/C=CC=N3)c(=O)[nH]c2=O)cc1 | 14.5%
O=C(CSc1ccc2nnc(-c3ccccc3)n2n1)N1CCCc2ccccc21 | 39.2%
Cc1cccc(NC(=O)CSc2nnc(CCNC(=O)OC(C)(C)C)o2)c1C | -2.3%
N#Cc1ccc(C(=O)Nc2cccc3cccnc23)c(F)c1 | 102% (active)
O=C1NC(=O)C2C1C(c1ccc([N+](=O)[O-])cc1)=NN2Cc1ccccc1 (stereo unspecified) | 50.8% (active)
CCCC[C@H]1COCCS(=O)(=O)N1Cc1cccc(Cl)c1 | 7.9%
CCn1c(/C=N/NC(=O)c2ccc(OC)cc2)nc2ccccc21 | -5.8%
Cc1ccc2c(c1)nnc1nnc(SCC(=O)O)n12 | -12%
COc1ccc(Cl)cc1NC(=O)COC(=O)c1ccc(Br)o1 | -3.1%
N#Cc1c(-c2ccc(Cl)cc2)c2c([nH]c1=S)CCCC2 | 10.1%
CC(=O)CSc1nc(CCc2ccccc2)c(C#N)c(=O)[nH]1 | -4.6%
CCOc1cc(/C=N/NC(=O)CN2CCCCC2)ccc1O | -1.4%
CCOc1ccc(NC(=O)c2cccc3c2C(=O)N(CC2CCCO2)C3)cc1 (stereo unspecified) | -0.9%
COC(=O)c1cccc(NS(C)(=O)=O)c1 | -3.1%
